# Measured values taken from PubChem BioAssay (Tox21).
# Values without a mark were called inactive. Inconclusive results are not listed. A call without a number means that no potency is given here. The source made the active and inactive calls. Calls come from the whole dose curve; as a rule, active = well fitted curve in the direction sought with a large enough effect in the repeat runs; inconclusive = weak or mixed curves; inactive = no such curve, though single readings can be large; an effect the other way counts as inactive or inconclusive.
# How the values were obtained:
# [1] = A CellTox Green Cytotoxicity Assay to monitor cytotoxicity in HepG2 cells - 16 hour (AID 1224876); conditions: CellTox Green fluorescence; series mostly up to 76.8 µM; note: nearly all actives have a fitted effect of over 45% in size; note: potency is the fitted concentration of half-maximal effect
# How it was run: (§1)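 HepG2 cells were seeded together with the CellTox Green dye at 600 cells/well, left 5 h at 37 C/5% CO2, then given compounds in DMSO. Fluorescence from dye bound to dead-cell DNA was read repeatedly over 40 h of treatment at 37 C.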
# [2] = qHTS RealTime-Glo MT Cell Viability Assay in HepG2 cells - 32 hour (AID 1224877); conditions: RealTime-Glo luminescence; series mostly up to 76.8 µM; note: nearly all actives have a fitted effect of over 55% in size; note: potency is the fitted concentration of half-maximal effect
# How it was run: (§2)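 Cells + NanoLuc/prosubstrate dispensed (600 cells/well) → 5 h at 37 C/5% CO2 → compounds in DMSO transferred → 40 h incubation at 37 C, luminescence read at 0, 8, 16, 24, 32, 40 h.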
# [3] = A CellTox Green Cytotoxicity Assay to monitor cytotoxicity in HepG2 cells - 24 hour (AID 1224878); conditions: CellTox Green fluorescence; series mostly up to 76.8 µM; note: nearly all actives have a fitted effect of over 45% in size; note: potency is the fitted concentration of half-maximal effect
# How it was run: as §1
# [4] = A CellTox Green Cytotoxicity Assay to monitor cytotoxicity in HepG2 cells - 40 hour (AID 1224879); conditions: CellTox Green fluorescence; series mostly up to 76.8 µM; note: nearly all actives have a fitted effect of over 40% in size; note: potency is the fitted concentration of half-maximal effect
# How it was run: as §1
# [5] = qHTS RealTime-Glo MT Cell Viability Assay in HEK293 cells - 0 hour (AID 1224880); conditions: RealTime-Glo luminescence; series mostly up to 76.8 µM; note: top concentration of the series differs between compounds; nearly all actives have a fitted effect of over 45% in size
# How it was run: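 HEK293 cells mixed with RealTime-Glo reagents (NanoLuc plus cell-permeant prosubstrate) at 600 cells/well, preincubated 5 h at 37 C/5% CO2, then given 23 nL compound in DMSO. Nonlytic luminescence from viable cells was read at 0, 8, 16, 24, 32 and 40 h.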
# [6] = A CellTox Green Cytotoxicity Assay to monitor cytotoxicity in HEK293 cells - 32 hour (AID 1224881); conditions: CellTox Green fluorescence; series mostly up to 76.8 µM; note: nearly all actives have a fitted effect of over 40% in size; note: potency is the fitted concentration of half-maximal effect
# How it was run: (§3)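 HEK293 cells premixed with CellTox Green dye were seeded at 600 cells/well and left 5 h at 37 C/5% CO2 before pin transfer of 23 nL compound in DMSO. Fluorescence from dye bound to dead-cell DNA was read during 40 h treatment.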
# [7] = A CellTox Green Cytotoxicity Assay to monitor cytotoxicity in HepG2 cells - 0 hour (AID 1224882); conditions: CellTox Green fluorescence; series mostly up to 76.8 µM; note: nearly all actives have a fitted effect of over 35% in size
# How it was run: as §1
# [8] = A CellTox Green Cytotoxicity Assay to monitor cytotoxicity in HepG2 cells - 32 hour (AID 1224883); conditions: CellTox Green fluorescence; series mostly up to 76.8 µM; note: nearly all actives have a fitted effect of over 50% in size; note: potency is the fitted concentration of half-maximal effect
# How it was run: as §1
# [9] = A CellTox Green Cytotoxicity Assay to monitor cytotoxicity in HEK293 cells - 8 hour (AID 1224884); conditions: CellTox Green fluorescence; series mostly up to 76.8 µM; note: nearly all actives have a fitted effect of over 35% in size; note: potency is the fitted concentration of half-maximal effect
# How it was run: as §3
# [10] = qHTS RealTime-Glo MT Cell Viability Assay in HepG2 cells - 16 hour (AID 1224885); conditions: RealTime-Glo luminescence; series mostly up to 76.8 µM; note: nearly all actives have a fitted effect of over 50% in size; note: potency is the fitted concentration of half-maximal effect
# How it was run: as §2
compound,measurement,setting,value
C/C=C/C(=O)OCC(C)C,Potency,[1],inactive
same,Potency,[2],inactive
same,Potency,[3],inactive
same,Potency,[4],inactive
same,Potency,[5],inactive
same,Potency,[6],inactive
same,Potency,[7],inactive
same,Potency,[8],inactive
same,Potency,[9],inactive
same,Potency,[10],inactive
[Cl][Sc]([Cl])[Cl],Potency,[1],inactive
same,Potency,[2],inactive
same,Potency,[3],inactive
same,Potency,[4],inactive
same,Potency,[5],inactive
same,Potency,[6],inactive
same,Potency,[7],inactive
same,Potency,[8],inactive
same,Potency,[9],inactive
same,Potency,[10],inactive
Cc1cc(C)c(O)c(C(C)(C)C)c1,Potency,[1],inactive
same,Potency,[2],inactive
same,Potency,[3],inactive
same,Potency,[4],inactive
same,Potency,[5],inactive
same,Potency,[6],27.5 µM (active)
same,Potency,[7],inactive
same,Potency,[8],inactive
same,Potency,[9],inactive
CN(C)CCOc1ccc(/C(=C(/CCCl)c2ccccc2)c2ccccc2)cc1,Potency,[1],32.5 µM (active)
same,Potency,[2],40.9 µM (active)
same,Potency,[3],32.5 µM (active)
same,Potency,[4],32.5 µM (active)
same,Potency,[5],inactive
same,Potency,[6],40.9 µM (active)
same,Potency,[7],inactive
same,Potency,[8],32.5 µM (active)
same,Potency,[9],45.8 µM (active)
same,Potency,[10],40.9 µM (active)
Cc1ccc(C=O)cc1,Potency,[1],inactive
same,Potency,[2],inactive
same,Potency,[3],inactive
same,Potency,[4],inactive
same,Potency,[5],inactive
same,Potency,[6],inactive
same,Potency,[7],inactive
same,Potency,[8],inactive
same,Potency,[9],inactive
N#CCCOCCC#N,Potency,[1],inactive
same,Potency,[2],inactive
same,Potency,[3],inactive
same,Potency,[4],inactive
same,Potency,[5],inactive
same,Potency,[6],inactive
same,Potency,[7],inactive
same,Potency,[8],inactive
same,Potency,[9],inactive
same,Potency,[10],inactive
CCOC(=O)[C@H](O)[C@@H](O)C(=O)OCC,Potency,[1],inactive
same,Potency,[2],inactive
same,Potency,[3],inactive
same,Potency,[4],inactive
same,Potency,[5],inactive
same,Potency,[6],inactive
same,Potency,[7],inactive
same,Potency,[8],inactive
same,Potency,[9],inactive
C/C(=N\[Si](C)(C)C)O[Si](C)(C)C,Potency,[1],inactive
same,Potency,[2],inactive
same,Potency,[3],inactive
same,Potency,[4],inactive
same,Potency,[5],inactive
same,Potency,[6],inactive
same,Potency,[7],inactive
same,Potency,[8],inactive
same,Potency,[9],inactive
same,Potency,[10],inactive
CC1CCC(C(C)(C)O)CC1 (centres undefined),Potency,[1],inactive
same,Potency,[2],inactive
same,Potency,[3],inactive
same,Potency,[4],inactive
same,Potency,[5],inactive
same,Potency,[6],inactive
same,Potency,[7],inactive
same,Potency,[8],inactive
same,Potency,[9],inactive
CCCCCCCCc1ccc(Nc2ccc(CCCCCCCC)cc2)cc1,Potency,[1],inactive
same,Potency,[2],inactive
same,Potency,[3],inactive
same,Potency,[4],inactive
same,Potency,[5],inactive
same,Potency,[6],inactive
same,Potency,[7],inactive
same,Potency,[8],inactive
same,Potency,[9],inactive
same,Potency,[10],inactive
O=[N+]([O-])c1ccc(CO)cc1,Potency,[1],inactive
same,Potency,[2],inactive
same,Potency,[3],inactive
same,Potency,[4],inactive
same,Potency,[5],inactive
same,Potency,[6],inactive
same,Potency,[7],inactive
same,Potency,[8],inactive
same,Potency,[9],inactive
C=CC(C)(C)O,Potency,[1],inactive
same,Potency,[2],inactive
same,Potency,[3],inactive
same,Potency,[4],inactive
same,Potency,[5],inactive
same,Potency,[6],inactive
same,Potency,[7],inactive
same,Potency,[8],inactive
same,Potency,[9],inactive
same,Potency,[10],inactive
CCc1cccc(C)c1N(C(=O)C(=O)O)C(C)COC (centres undefined),Potency,[1],inactive
same,Potency,[2],inactive
same,Potency,[3],inactive
same,Potency,[4],inactive
same,Potency,[5],inactive
same,Potency,[6],inactive
same,Potency,[7],inactive
same,Potency,[8],inactive
same,Potency,[9],inactive
same,Potency,[10],inactive
CN(C[C@@H](CC[N+]12CCC(C3CCCCC3)(CC1)CC2)c1ccc(Cl)c(Cl)c1)C(=O)c1cc(C(F)(F)F)cc(C(F)(F)F)c1,Potency,[1],24.5 µM (active)
same,Potency,[2],24.5 µM (active)
same,Potency,[3],24.5 µM (active)
same,Potency,[4],24.5 µM (active)
same,Potency,[5],inactive
same,Potency,[6],34.7 µM (active)
same,Potency,[7],inactive
same,Potency,[8],24.5 µM (active)
same,Potency,[9],43.6 µM (active)
same,Potency,[10],21.9 µM (active)
CC(Cc1ccc(O)c(O)c1)C(C)Cc1ccc(O)c(O)c1 (centres undefined),Potency,[1],49 µM (active)
same,Potency,[2],49 µM (active)
same,Potency,[3],49 µM (active)
same,Potency,[4],43.6 µM (active)
same,Potency,[5],inactive
same,Potency,[6],inactive
same,Potency,[7],inactive
same,Potency,[8],43.6 µM (active)
same,Potency,[9],inactive
same,Potency,[10],43.6 µM (active)
C=C[Si](C)(C)Cl,cytotoxicity increase,[1],-13.5% [at 6.97 µM]
same,"activity change, negative = cytotoxic",[2],9.18% [at 6.97 µM]
same,cytotoxicity,[3],-14.5% [at 6.97 µM]
same,cytotoxicity increase,[4],-18.2% [at 6.97 µM]
same,"activity change, negative = cytotoxicity",[5],-5.88% [at 6.97 µM]
same,cytotoxicity increase,[6],-7.47% [at 6.97 µM]
same,cytotoxicity,[7],-6.72% [at 6.97 µM]
same,cytotoxicity increase,[8],-16.4% [at 6.97 µM]
same,cytotoxicity increase,[9],-2.48% [at 6.97 µM]
same,"activity change, negative = cytotoxic",[10],-9.49% [at 6.97 µM]
NC(=O)C1CO1 (centres undefined),Potency,[1],inactive
same,Potency,[2],inactive
same,Potency,[3],inactive
same,Potency,[4],inactive
same,Potency,[5],inactive
same,Potency,[6],inactive
same,Potency,[8],inactive
same,Potency,[9],inactive
same,Potency,[10],inactive
CC(C)(C)C1=CC(=O)C(C(C)(C)C)=CC1=O,Potency,[1],inactive
same,Potency,[2],inactive
same,Potency,[3],inactive
same,Potency,[4],inactive
same,Potency,[5],inactive
same,Potency,[6],inactive
same,Potency,[8],inactive
same,Potency,[9],inactive
same,Potency,[10],inactive
O=c1[nH]cccc1O,Potency,[1],inactive
same,Potency,[2],inactive
same,Potency,[3],inactive
same,Potency,[4],inactive
same,Potency,[5],inactive
same,Potency,[6],inactive
same,Potency,[8],inactive
same,Potency,[9],inactive
same,Potency,[10],inactive
C=CC(=O)O[C@H]1C[C@@H]2CC[C@@]1(C)C2(C)C,Potency,[1],inactive
same,Potency,[2],inactive
same,Potency,[3],inactive
same,Potency,[4],inactive
same,Potency,[5],inactive
same,Potency,[7],inactive
same,Potency,[9],inactive
O=C(O)C[C@H](O)C[C@H](O)/C=C/c1c(C2CC2)nc2ccccc2c1-c1ccc(F)cc1,cytotoxicity increase,[1],7.91% [at 15.8 µM]
same,"activity change, negative = cytotoxic",[2],-27.7% [at 15.8 µM]
same,Potency,[3],2.61 µM (active)
same,Potency,[4],2.61 µM (active)
same,"activity change, negative = cytotoxicity",[5],8.78% [at 15.8 µM]
same,cytotoxicity increase,[6],-0.515% [at 15.8 µM]
same,cytotoxicity,[7],0.628% [at 15.8 µM]
same,Potency,[8],2.61 µM (active)
same,cytotoxicity increase,[9],-1.19% [at 15.8 µM]
same,"activity change, negative = cytotoxic",[10],0.557% [at 15.8 µM]
